This is an account of results in the supplement of paper PMC9477273.

This test deals with DRIVER-selected RNA biosensor (aptazyme) pool. Kind of test: maximum fold change of ribozyme cleavage across biosensor pool versus no-compound control; higher = stronger biosensor response (ligand inhibits cleavage). Conditions: 10 µM. The protocol: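 CleaveSeq: a pool of resynthesized hammerhead-ribozyme RNA biosensors (sTRSV scaffold with randomized loops, 1,730 sequences) was T7-transcribed at 37 °C for 15-30 min with a single compound at 10 µM. Cleaved and uncleaved products were counted by NGS, and fold change of cleavage was computed against the DMSO-only condition. The value is the maximum fold change of cleavage over all biosensors in the pool. About 255 compounds were tested individually.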
Consider `COc1ccc(CCNC(=O)c2nnc(Cc3ccc(Cl)cc3Cl)o2)cc1OC`, for which the maximum fold change turned out to be 2.09.

On to `N#C/C(=Cc1c(Oc2cccc(c2)C)nc2n(c1=O)cccc2)/c1nc2c([nH]1)cccc2`, for which the maximum fold change was 7.83.

As to `O=C1NC2(CCCCC2)N(C(=O)c2ccc(Cl)cc2)C2=C1CCCC2`, the maximum fold change was found to be 2.89.

On to `COCCNC(=S)NCc1ccc2[nH]c(C)cc2c1`, for which the maximum fold change is 2.32.

`CC(C)c1ccc(C2c3c(-c4ccccc4O)n[nH]c3C(=O)N2CCCO)cc1` (stereo not given) came in with a maximum fold change of 2.85.

On to `Cc1cc(NC(=O)CSc2nnc(-c3ccc(C)c(C)c3)o2)no1`, for which the maximum fold change was 2.25.

The molecule `COc1cc(CNCc2c(C(=O)O)c(C)n(Cc3ccc(F)cc3)c2C)cc(OC)c1OC` showed a maximum fold change of 3.4.

`CCOC(=O)c1cnc2c(OC)cccc2c1NCC1COc2ccccc2O1` (stereo not given) gave a maximum fold change of 7.13.

As to `CCc1ccc(C2c3c(-c4ccccc4O)n[nH]c3C(=O)N2CC2CCCO2)cc1` (stereo not given), the maximum fold change worked out at 1.83.

`O=c1c2cccnc2n(Cc2ccc(Cl)cc2)c(=O)n1CCc1ccccc1` displayed a maximum fold change of 2.13.

In turn, `COc1ccc(-c2cc3c(=O)n(CC(=O)NCc4ccccn4)ncn3n2)cc1` registered a maximum fold change of 3.51.

The molecule `CC1=C(c2ccc(C)cc2)S(=O)(=O)N=C1NCCCN1CCc2ccccc2C1` registered a maximum fold change of 3.69.

As for `Cc1ccc(CNc2nc3ccc(C)cc3n3cnnc23)cc1`, the maximum fold change stood at 2.77.

Take `CCOC(=O)c1sc2nc(C)nc(NCc3ccccc3OC)c2c1C`: the maximum fold change amounted to 4.59.

With `O=c1cc(-c2ccccc2)[nH]c2nc(C(F)(F)F)nn12`, the maximum fold change was 3.78.

In turn, `COc1ccc(CCn2c(SCC(=O)Nc3cc(C)n[nH]3)nc3ncccc3c2=O)cc1OC` displayed a maximum fold change of 11.2.

Consider `COc1cccc(-c2nc3sc4c(c3c(=O)n2CC(=O)NC2CCCCC2)CCCC4)c1`, for which the maximum fold change was found to be 1.74.

`CCOC(=O)c1ccc(S(=O)(=O)N2CCOCC2)cc1` displayed a maximum fold change of 1.53.

`O=C(Cc1cn(Cc2cccc(Cl)c2)c2ccccc12)N1CCCC1` gave a maximum fold change of 3.3.

As for `CN(C)CCNC(=O)CCn1c(=O)c2cccn2c2cccnc21`, the maximum fold change was 3.34.

Consider `N#C/C(=Cc1c(Oc2ccc(cc2)Br)nc2n(c1=O)cccc2)/C(=O)NC1CCCCC1`, for which the maximum fold change stood at 2.99.

For `CCO/C=N/c1oc(C)c(C)c1C#N`, the maximum fold change worked out at 3.22.

With `N#C/C(=Cc1c(Oc2ccccc2)nc2n(c1=O)cccc2)/c1nc2c(s1)cccc2`, the maximum fold change amounted to 21.

In the case of `Cc1ccc(S(=O)(=O)NCC2CCC(C(=O)NCC(C)c3ccccc3)CC2)cc1` (stereo not given), the maximum fold change was determined as 4.21.

`c1sc2c(c1CN1CCC3(CC1)OCCO3)CCCC2` gave a maximum fold change of 2.61.

The molecule `CCN1CCCC1CNC(=O)CS(=O)(=O)Cc1nc(-c2ccc(C)cc2)oc1C` (stereo not given) displayed a maximum fold change of 2.2.

With `CCOC(=O)N1CCN(c2cnn(-c3nc4ccccc4s3)c(=O)c2Cl)CC1`, the maximum fold change was 3.21.

For `c1ccc2nc3c(nc2c1)c1ccccc1n3CN1CCCCC1`, the maximum fold change worked out at 10.9.

Turning to `CCOC(=O)c1cnc(SCc2cccc(C)c2)nc1N`, the maximum fold change was determined as 7.72.

With `Cc1oc(-c2ccccc2F)nc1CS(=O)(=O)CC(=O)NC1CCCC(C)C1C` (stereo not given), the maximum fold change turned out to be 4.66.

For `Brc1ccc(/C=N/c2nc3ccccc3n2CCN2CCCCC2)cc1`, the maximum fold change was found to be 2.07.

With `COc1ccc(-c2cc(-c3nc4c5c(ncn4n3)CCC5)n[nH]2)cc1`, the maximum fold change is 1.38.

Molecule `CNc1cnn(C23CC4CC(CC(CC(=O)O)(C4)C2)C3)c(=O)c1Cl` returned a maximum fold change of 4.5.

For the molecule `O=C1N=c2sc(nn2C(=N)/C/1=Cc1c[nH]c2c1cccc2)N1CCCC1`, the maximum fold change was 7.4.

In the case of `CCOc1ccc(CCNC(=O)CCn2c(=O)c3cccn3c3cccnc32)cc1OCC`, the maximum fold change came to 2.67.

The molecule `Cc1ccc(-c2noc(CCC(=O)Nc3cc(C)ccn3)n2)cc1` showed a maximum fold change of 2.17.

Turning to `c1cncc(-c2nc3cc(Oc4ccc5[nH]c(-c6cccnc6)nc5c4)ccc3[nH]2)c1`, the maximum fold change was 12.5.

On to `O=C(Cn1ccc2cc(S(=O)(=O)N3CCCC3)ccc21)NC1CC1`, for which the maximum fold change was found to be 2.36.

Turning to `COCCN1C(=O)c2ccccc2C(C(=O)N2CCC(C)CC2)C1c1cn(C)c2ccccc12` (stereo not given), the maximum fold change came out at 4.72.

As for `Cc1cc(C)cc(-n2c(C)cc(/C=C3\C(=N)N4N=C(N5CCOCC5)SC4=NC3=O)c2C)c1`, the maximum fold change stood at 4.19.
